# Reference: ChEMBL document CHEMBL1961873, “Compounds: GSK PKIS; Assays: Nanosyn kinase panel” (2012)
# Legend:
# [1] = biological target: 5'-AMP-activated protein kinase catalytic subunit alpha-2 (Homo sapiens) (UniProt P54646); conditions: at 1 µM
# [2] = biological target: T1, NUAK family SNF1-like kinase 1 (Homo sapiens) (UniProt O60285); conditions: at 0.1 µM
# T1 sequence (whole entry): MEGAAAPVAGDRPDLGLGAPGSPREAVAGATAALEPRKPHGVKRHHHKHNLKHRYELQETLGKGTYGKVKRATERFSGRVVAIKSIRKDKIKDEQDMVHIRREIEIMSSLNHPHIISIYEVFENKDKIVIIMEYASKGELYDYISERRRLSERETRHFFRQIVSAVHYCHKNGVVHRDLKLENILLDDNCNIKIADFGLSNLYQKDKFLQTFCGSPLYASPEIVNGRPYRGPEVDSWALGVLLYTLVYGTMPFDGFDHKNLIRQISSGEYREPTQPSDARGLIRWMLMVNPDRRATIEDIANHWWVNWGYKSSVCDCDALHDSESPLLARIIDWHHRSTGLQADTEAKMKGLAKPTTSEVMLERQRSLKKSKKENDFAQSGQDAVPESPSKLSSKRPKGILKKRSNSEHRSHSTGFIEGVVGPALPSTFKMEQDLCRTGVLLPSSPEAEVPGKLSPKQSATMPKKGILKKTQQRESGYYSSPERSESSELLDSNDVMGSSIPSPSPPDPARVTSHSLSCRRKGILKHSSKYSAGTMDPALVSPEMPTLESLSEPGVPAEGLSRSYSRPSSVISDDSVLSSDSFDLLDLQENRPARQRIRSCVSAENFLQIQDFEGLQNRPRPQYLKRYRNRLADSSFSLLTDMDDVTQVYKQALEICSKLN
# [3] = biological target: T1, NUAK family SNF1-like kinase 1 (Homo sapiens); conditions: at 1 µM
# [4] = biological target: T2, Serine/threonine-protein kinase BRSK1 (Homo sapiens) (UniProt Q8TDC3); conditions: at 0.1 µM
# T2 sequence (whole entry): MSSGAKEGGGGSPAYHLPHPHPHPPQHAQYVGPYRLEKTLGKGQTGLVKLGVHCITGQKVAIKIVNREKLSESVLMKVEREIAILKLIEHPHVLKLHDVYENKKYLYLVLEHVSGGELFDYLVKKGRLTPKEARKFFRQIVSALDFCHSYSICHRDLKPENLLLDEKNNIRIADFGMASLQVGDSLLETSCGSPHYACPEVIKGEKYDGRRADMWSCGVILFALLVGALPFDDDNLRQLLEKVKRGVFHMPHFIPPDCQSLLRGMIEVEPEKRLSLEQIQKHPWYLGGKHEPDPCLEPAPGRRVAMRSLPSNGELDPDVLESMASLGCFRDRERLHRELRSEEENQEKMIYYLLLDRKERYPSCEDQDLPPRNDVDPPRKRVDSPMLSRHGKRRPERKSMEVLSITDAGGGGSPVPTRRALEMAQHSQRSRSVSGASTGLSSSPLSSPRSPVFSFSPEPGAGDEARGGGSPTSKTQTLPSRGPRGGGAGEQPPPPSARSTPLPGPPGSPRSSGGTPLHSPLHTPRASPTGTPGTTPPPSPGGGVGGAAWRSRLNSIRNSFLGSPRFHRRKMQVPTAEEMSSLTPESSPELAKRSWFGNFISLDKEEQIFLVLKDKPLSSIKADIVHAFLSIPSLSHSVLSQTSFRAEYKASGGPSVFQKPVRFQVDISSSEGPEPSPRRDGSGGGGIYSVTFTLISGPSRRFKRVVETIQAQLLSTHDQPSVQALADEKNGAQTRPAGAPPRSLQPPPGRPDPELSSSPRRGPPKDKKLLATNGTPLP
# [5] = biological target: T2, Serine/threonine-protein kinase BRSK1 (Homo sapiens); conditions: at 1 µM
# [6] = biological target: T3, Serine/threonine-protein kinase BRSK2 (Homo sapiens) (UniProt Q8IWQ3); conditions: at 0.1 µM
# T3 sequence (whole entry): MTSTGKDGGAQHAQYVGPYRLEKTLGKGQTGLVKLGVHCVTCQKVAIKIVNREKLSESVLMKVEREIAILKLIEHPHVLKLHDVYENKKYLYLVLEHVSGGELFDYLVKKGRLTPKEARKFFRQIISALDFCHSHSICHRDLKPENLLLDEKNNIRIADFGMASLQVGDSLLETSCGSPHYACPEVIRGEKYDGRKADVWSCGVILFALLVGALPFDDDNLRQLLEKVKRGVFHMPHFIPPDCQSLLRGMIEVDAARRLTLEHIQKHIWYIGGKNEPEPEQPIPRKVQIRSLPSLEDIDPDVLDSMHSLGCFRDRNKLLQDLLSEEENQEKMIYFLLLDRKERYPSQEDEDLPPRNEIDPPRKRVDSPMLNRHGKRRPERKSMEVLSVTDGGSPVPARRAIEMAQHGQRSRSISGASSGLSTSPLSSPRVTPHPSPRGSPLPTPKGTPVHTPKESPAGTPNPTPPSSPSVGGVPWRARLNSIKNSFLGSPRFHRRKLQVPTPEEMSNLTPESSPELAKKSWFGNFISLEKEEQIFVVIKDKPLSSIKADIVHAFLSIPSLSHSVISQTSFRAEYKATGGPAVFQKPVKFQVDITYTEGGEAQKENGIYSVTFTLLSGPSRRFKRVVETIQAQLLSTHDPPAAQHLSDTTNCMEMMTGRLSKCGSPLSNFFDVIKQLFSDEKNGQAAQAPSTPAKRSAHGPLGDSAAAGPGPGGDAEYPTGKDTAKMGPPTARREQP
# [7] = biological target: T3, Serine/threonine-protein kinase BRSK2 (Homo sapiens); conditions: at 1 µM
# [8] = biological target: Calcium/calmodulin-dependent protein kinase type 1D (Homo sapiens) (UniProt Q8IU85); conditions: at 0.1 µM
# [9] = biological target: Calcium/calmodulin-dependent protein kinase type 1D (Homo sapiens) (UniProt Q8IU85); conditions: at 1 µM
# [10] = biological target: Calcium/calmodulin-dependent protein kinase type II subunit alpha (Homo sapiens) (UniProt Q9UQM7); conditions: at 0.1 µM
# [11] = biological target: Calcium/calmodulin-dependent protein kinase type II subunit alpha (Homo sapiens) (UniProt Q9UQM7); conditions: at 1 µM
# [12] = biological target: Calcium/calmodulin-dependent protein kinase type II subunit delta (Homo sapiens) (UniProt Q13557); conditions: at 0.1 µM
# [13] = biological target: Calcium/calmodulin-dependent protein kinase type II subunit delta (Homo sapiens) (UniProt Q13557); conditions: at 1 µM
# [14] = biological target: T4, Calcium/calmodulin-dependent protein kinase type IV (Homo sapiens) (UniProt Q16566); conditions: at 0.1 µM
# T4 sequence (whole entry): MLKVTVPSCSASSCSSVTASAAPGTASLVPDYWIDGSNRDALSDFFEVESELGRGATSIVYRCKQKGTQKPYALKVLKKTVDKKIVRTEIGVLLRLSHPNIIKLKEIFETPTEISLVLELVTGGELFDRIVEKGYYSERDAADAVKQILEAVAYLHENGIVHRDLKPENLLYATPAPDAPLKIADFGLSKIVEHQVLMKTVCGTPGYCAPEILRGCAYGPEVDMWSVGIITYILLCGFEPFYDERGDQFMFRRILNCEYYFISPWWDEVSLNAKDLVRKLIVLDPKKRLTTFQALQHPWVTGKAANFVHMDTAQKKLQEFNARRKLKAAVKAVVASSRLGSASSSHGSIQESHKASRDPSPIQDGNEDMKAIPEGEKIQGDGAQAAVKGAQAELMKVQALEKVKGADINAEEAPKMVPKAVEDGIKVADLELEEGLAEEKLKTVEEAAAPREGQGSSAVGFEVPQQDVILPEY
# [15] = biological target: T4, Calcium/calmodulin-dependent protein kinase type IV (Homo sapiens); conditions: at 1 µM
# [16] = biological target: T5, Serine/threonine-protein kinase Chk1 (Homo sapiens) (UniProt O14757); conditions: at 0.1 µM
# T5 sequence (whole entry): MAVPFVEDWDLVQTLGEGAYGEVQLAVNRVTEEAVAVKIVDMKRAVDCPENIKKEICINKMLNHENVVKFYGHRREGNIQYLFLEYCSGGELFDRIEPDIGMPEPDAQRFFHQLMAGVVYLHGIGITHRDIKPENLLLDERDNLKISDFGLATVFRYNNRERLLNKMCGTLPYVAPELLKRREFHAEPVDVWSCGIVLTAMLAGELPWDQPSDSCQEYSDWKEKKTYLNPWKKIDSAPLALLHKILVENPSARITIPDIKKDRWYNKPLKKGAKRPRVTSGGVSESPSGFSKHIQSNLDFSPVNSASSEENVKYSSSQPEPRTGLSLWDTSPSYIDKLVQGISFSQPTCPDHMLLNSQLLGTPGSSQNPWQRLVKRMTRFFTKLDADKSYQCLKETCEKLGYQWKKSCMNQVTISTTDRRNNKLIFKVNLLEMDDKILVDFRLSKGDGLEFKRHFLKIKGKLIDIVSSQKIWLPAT
# [17] = biological target: T5, Serine/threonine-protein kinase Chk1 (Homo sapiens); conditions: at 1 µM
# [18] = biological target: Serine/threonine-protein kinase Chk2 (Homo sapiens) (UniProt O96017); conditions: at 0.1 µM
# [19] = biological target: Serine/threonine-protein kinase Chk2 (Homo sapiens) (UniProt O96017); conditions: at 1 µM
# [20] = biological target: Death-associated protein kinase 1 (Homo sapiens) (UniProt P53355); conditions: at 0.1 µM;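 further: reported figure is the mean inhibition of DAPK1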
# Sequence of Death-associated protein kinase 1 (Homo sapiens) (P53355 whole entry, looked up): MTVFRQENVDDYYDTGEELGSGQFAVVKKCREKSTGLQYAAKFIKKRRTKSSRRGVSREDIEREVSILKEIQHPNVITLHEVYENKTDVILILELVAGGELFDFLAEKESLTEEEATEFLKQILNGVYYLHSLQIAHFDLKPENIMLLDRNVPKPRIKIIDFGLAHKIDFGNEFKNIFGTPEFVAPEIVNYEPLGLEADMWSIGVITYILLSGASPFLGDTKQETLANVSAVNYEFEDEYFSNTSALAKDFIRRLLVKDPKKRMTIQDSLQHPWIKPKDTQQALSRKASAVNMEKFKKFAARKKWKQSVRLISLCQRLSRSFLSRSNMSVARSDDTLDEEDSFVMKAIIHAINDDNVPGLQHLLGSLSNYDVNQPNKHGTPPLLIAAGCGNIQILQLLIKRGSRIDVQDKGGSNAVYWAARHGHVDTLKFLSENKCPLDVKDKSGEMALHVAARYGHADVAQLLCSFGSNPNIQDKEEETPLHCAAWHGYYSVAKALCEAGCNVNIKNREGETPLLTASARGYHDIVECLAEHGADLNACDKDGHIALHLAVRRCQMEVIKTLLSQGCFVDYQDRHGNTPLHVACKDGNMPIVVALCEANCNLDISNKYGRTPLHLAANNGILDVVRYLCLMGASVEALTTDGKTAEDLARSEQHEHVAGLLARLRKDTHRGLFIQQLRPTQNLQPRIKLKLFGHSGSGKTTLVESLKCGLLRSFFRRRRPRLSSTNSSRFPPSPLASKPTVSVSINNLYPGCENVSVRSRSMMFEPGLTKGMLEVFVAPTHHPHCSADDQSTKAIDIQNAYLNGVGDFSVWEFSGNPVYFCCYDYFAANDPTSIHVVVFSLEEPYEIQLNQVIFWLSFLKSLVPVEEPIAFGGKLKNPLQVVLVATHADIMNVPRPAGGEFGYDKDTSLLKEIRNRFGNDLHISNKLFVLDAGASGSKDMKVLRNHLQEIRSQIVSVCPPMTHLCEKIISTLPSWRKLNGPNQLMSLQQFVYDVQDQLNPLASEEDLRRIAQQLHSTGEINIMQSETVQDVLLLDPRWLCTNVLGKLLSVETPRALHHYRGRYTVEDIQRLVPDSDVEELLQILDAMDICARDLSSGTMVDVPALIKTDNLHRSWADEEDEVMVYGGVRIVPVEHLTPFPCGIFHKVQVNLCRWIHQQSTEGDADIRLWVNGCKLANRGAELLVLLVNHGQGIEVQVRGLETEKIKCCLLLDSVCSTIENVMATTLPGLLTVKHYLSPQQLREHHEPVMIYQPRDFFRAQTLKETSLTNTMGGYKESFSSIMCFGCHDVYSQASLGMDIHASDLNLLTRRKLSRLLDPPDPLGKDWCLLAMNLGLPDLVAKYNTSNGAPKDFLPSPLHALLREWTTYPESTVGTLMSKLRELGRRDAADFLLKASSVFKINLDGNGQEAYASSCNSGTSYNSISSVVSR
# Sequence of 5'-AMP-activated protein kinase catalytic subunit alpha-2 (Homo sapiens) (P54646 whole entry, looked up): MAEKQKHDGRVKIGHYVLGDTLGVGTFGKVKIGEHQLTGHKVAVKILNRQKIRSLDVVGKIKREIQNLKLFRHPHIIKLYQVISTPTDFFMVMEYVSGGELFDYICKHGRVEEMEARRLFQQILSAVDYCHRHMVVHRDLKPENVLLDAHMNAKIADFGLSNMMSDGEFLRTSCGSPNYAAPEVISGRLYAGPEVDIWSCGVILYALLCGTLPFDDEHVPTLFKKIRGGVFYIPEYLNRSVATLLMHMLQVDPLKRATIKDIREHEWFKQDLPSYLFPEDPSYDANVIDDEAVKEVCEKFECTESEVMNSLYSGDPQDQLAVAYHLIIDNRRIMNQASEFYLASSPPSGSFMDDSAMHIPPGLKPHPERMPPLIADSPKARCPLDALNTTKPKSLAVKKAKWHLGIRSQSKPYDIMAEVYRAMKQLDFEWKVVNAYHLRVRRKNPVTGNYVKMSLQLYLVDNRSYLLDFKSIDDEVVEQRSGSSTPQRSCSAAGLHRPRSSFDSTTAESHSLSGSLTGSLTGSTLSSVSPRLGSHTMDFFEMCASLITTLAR
# Sequence of Calcium/calmodulin-dependent protein kinase type II subunit delta (Homo sapiens) (Q13557 whole entry): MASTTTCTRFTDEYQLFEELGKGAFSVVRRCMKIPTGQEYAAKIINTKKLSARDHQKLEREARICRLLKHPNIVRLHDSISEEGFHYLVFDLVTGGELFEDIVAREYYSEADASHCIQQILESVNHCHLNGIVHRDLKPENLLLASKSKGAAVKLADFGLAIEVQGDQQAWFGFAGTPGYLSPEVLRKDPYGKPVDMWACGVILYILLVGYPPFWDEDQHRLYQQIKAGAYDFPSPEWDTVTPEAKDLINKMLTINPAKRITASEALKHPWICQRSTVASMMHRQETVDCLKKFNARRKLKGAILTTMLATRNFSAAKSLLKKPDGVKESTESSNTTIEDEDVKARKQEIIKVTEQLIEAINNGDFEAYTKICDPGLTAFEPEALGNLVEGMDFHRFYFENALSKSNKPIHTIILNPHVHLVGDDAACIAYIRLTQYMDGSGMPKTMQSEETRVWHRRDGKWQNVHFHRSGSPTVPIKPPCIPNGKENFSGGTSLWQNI
# Sequence of Calcium/calmodulin-dependent protein kinase type II subunit alpha (Homo sapiens) (Q9UQM7 whole entry): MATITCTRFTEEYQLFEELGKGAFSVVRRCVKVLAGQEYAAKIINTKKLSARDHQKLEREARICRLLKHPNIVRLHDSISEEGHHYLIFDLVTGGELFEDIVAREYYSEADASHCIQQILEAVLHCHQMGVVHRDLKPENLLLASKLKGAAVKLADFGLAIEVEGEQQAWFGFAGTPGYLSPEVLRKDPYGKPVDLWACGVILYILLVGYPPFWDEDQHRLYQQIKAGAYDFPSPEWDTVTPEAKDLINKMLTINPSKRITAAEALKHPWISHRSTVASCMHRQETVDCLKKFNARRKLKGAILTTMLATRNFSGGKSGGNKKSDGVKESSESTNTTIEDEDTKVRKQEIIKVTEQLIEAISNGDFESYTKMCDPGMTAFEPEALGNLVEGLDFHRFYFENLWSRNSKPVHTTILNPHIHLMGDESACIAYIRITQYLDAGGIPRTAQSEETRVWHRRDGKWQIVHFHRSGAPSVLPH
# Sequence of Calcium/calmodulin-dependent protein kinase type 1D (Homo sapiens) (Q8IU85 whole entry, looked up): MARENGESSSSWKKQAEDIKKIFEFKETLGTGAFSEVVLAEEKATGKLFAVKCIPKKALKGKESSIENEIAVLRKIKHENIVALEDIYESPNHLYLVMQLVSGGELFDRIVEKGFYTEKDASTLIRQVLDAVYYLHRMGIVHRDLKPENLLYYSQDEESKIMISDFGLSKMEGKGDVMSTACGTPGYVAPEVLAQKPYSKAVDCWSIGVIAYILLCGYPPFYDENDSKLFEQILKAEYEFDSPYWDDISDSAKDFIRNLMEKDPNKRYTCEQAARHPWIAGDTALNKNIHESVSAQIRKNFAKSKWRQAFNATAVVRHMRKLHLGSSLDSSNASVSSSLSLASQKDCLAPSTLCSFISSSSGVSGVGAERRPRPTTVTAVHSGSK
# Sequence of Serine/threonine-protein kinase Chk2 (Homo sapiens) (O96017 whole entry): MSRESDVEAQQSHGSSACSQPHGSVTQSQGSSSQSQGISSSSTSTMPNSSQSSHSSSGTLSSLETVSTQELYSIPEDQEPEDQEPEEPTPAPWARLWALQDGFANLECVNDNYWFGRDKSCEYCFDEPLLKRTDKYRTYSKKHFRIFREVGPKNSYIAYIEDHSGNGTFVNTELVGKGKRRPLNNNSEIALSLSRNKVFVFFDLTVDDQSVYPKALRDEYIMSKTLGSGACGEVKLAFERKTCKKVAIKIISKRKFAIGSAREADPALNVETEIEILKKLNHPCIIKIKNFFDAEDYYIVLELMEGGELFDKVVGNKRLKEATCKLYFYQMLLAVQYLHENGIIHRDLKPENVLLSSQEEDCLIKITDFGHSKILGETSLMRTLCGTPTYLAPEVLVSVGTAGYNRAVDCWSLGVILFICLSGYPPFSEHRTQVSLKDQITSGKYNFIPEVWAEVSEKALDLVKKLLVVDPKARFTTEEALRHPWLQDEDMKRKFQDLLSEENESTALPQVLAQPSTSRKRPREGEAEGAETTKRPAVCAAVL
Compound,inhibition [1],inhibition [2],inhibition [3],inhibition [4],inhibition [5],inhibition [6],inhibition [7],inhibition [8],inhibition [9],inhibition [10],inhibition [11],inhibition [12],inhibition [13],inhibition [14],inhibition [15],inhibition [16],inhibition [17],inhibition [18],inhibition [19],inhibition [20]
COc1cccc(-n2ncc3c(N/N=C/c4ccc(S(C)(=O)=O)cc4)ncnc32)c1,4.43%,14.7%,37.4%,13.7%,52.5%,20.1%,60.8%,0.78%,0.51%,-0.15%,1.01%,1.8%,4.11%,2.57%,0.23%,0.1%,-1.03%,-0.14%,0.05%,-1.65%
CCn1c(-c2nonc2N)nc2c(C#CC(C)(C)O)nc(OCCNC)cc21,3.94%,1.05%,3.39%,1.73%,0.16%,1.24%,4.81%,1.21%,2.06%,3.99%,3.51%,3.94%,7.7%,-0.53%,2.52%,-0.01%,1.87%,3.74%,6.21%,1.77%
Nc1nccc(-c2c(-c3ccc(F)cc3)ncn2CCCN2CCOCC2)n1,4.51%,3.4%,-1.7%,0.99%,-1.18%,0.6%,1.72%,0.27%,-0.53%,2.67%,2.46%,1.96%,2.44%,0.27%,-0.08%,3.25%,5.25%,1.76%,4.69%,5.49%
FC(F)(F)c1ccc(-c2nn3ncccc3c2-c2ccnc(Nc3ccc4c(c3)OCCO4)n2)cc1,4.55%,4.03%,5.73%,5.08%,8.29%,6.76%,11.7%,2.95%,-0.58%,-2.94%,-2.19%,-3.32%,-2.99%,-4.88%,-4.43%,0.08%,1.68%,3.99%,5.26%,1.54%
CN(C)C(=O)O[C@H]1CN[C@H](C#Cc2cc3ncnc(Nc4ccc(OCc5cccc(F)c5)c(Cl)c4)c3s2)C1,3.32%,1.87%,1.59%,2.39%,3.13%,2.38%,2.85%,0.05%,0.1%,2.54%,1.77%,2.42%,2.41%,1.15%,0.23%,0.86%,2.73%,1.56%,3.31%,1.79%
NS(=O)(=O)c1ccc(Nc2cc(-c3cccc(O)c3)n[nH]2)cc1,9.57%,5.05%,13.9%,3.55%,4.52%,3.59%,7.4%,1.05%,0.76%,4.18%,5.49%,5.13%,6.02%,0.32%,-1.03%,5.99%,8.68%,3.04%,6.54%,7.24%
N#Cc1cccc(Nc2nccc(-c3cnn4ncccc34)n2)c1,12.5%,38.5%,73.4%,0.94%,7.19%,2.94%,12.1%,-0.83%,3.54%,7.55%,35.4%,17.8%,63.4%,-1.28%,-0.33%,3%,3.73%,3.25%,10.6%,3.73%
